Results on eight compounds are retold here after PubChem BioAssay (EPA / NIEHS).

Assay [1] in a line: ATG_TAL_CIS: Attagene CIS-FACTORIAL HepG2 Assay for human TAL Basal Promoter (AID 2282966).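 Further: background control endpoint measuring basal TAL promoter reporter mRNA not a specific factor.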 The settings on record: HepG2 Attagene cis-factorial TAL promoter reporter; actives raise or lower the signal. In short, it runs like this:
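Fluorescence of labelled reporter cDNA fragments, resolved by capillary electrophoresis, gave the readout. Human HepG2 liver cells carried transiently transfected cis-element reporter units and were treated for 24 hours; activity was fitted bidirectionally against DMSO.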

Assay [2] is described as follows: ATG_TGFb_CIS: Attagene CIS-FACTORIAL HepG2 Assay for human Transforming Growth Factor (TGF) (AID 2282967). The settings on record: HepG2 Attagene CIS TGFb reporter, mRNA transcription; actives raise or lower the signal. In short, it runs like this:
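Readout: fluorescently labeled reporter cDNA fragments resolved by capillary electrophoresis after RT-PCR. Transfected HepG2 cells dosed for 24 h; endogenous TF activity at TGFB1-linked cis element; gain or loss fitted relative to DMSO.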

A short description of assay [3]: ATG_VDRE_CIS: Attagene CIS-FACTORIAL HepG2 Assay for human Vitamin D Receptor Element (VDRE) (AID 2282968). To be noted: HepG2 VDRE cis-reporter transcription, actives raise or lower the signal. In short, it runs like this:
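Cell-based multiplexed reporter format in human liver HepG2 cells, 24 h post-dose. Fluorescence from capillary electrophoresis of reporter cDNA gives the signal, with DMSO as negative control and baseline.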

Assay [4] deals with Estrogen receptor (Homo sapiens) (UniProt P03372). Nature of the assay: ATG_ERa_TRANS: Attagene TRANS-FACTORIAL HepG2 Assay for human Estrogen Receptor alpha (ERa) (AID 2282970; active means hit-call score of the fitted dose curve at least 0.9, where 1 is the maximum). The settings on record: HepG2 Attagene TRANS ERa GAL4 reporter, mRNA. In outline: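 Human liver HepG2, transient transfection of multiple GAL4-UAS reporter units; TRANS format (exogenous NR-Gal4 chimera). 24 h dosing. Readout: reporter mRNA, RT-PCR, 6-FAM primer extension, HpaI digest, capillary electrophoresis. Positive direction vs DMSO.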
Sequence of Estrogen receptor (Homo sapiens) (P03372 whole entry, looked up, the tested form may be a part): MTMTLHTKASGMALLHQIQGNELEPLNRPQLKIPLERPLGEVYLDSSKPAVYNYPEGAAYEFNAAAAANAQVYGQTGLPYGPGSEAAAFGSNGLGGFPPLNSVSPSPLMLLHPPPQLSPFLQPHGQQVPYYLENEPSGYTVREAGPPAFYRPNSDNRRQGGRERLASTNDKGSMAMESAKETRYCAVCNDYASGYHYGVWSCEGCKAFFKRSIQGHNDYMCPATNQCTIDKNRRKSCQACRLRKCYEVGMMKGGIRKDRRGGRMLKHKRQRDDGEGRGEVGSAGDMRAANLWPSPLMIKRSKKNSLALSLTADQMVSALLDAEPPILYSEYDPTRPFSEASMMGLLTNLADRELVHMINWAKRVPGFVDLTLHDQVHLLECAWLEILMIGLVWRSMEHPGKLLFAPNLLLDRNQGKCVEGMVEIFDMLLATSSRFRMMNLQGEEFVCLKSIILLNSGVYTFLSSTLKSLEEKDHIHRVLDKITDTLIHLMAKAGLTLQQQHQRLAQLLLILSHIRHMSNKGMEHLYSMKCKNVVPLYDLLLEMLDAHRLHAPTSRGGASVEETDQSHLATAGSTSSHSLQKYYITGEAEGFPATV

The target in assay [5] is X-box-binding protein 1 (Homo sapiens) (UniProt P17861). Nature of the assay: ATG_Xbp1_CIS: Attagene CIS-FACTORIAL HepG2 Assay for human X-box Binding Protein 1 (XBP1) (AID 2282972). To be noted: HepG2 XBP1 cis-element reporter, Attagene multiplex; actives raise or lower the signal. In outline: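 Fluorescence-labelled cDNA fragments from reporter transcripts, separated by capillary electrophoresis, give the signal. Source: HepG2 cells transfected with promoter-driven reporter units, harvested 24 h post-dose. DMSO served as reference for bidirectional curve fitting.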
Sequence of X-box-binding protein 1 (Homo sapiens) (P17861 whole entry, looked up, the tested form may be a part): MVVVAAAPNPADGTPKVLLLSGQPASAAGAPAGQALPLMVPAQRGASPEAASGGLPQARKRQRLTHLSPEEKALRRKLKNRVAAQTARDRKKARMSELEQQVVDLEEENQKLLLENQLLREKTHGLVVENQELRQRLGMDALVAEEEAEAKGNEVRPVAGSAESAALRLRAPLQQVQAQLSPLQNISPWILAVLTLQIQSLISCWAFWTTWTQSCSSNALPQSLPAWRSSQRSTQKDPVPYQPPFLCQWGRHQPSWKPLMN

The target of assay [6] is Oxysterols receptor LXR-alpha (Homo sapiens) (UniProt Q13133). Briefly: ATG_LXRa_TRANS: Attagene TRANS-FACTORIAL HepG2 Assay for human Liver X Receptor alpha (LXRa) (AID 2282980; active means hit-call score of the fitted dose curve at least 0.9, where 1 is the maximum). The settings on record: HepG2 Attagene TRANS reporter, LXRa transactivation. In short, it runs like this: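 Transfect HepG2 with GAL4-UAS multiplex reporter constructs (TRANS format, chimeric receptor-GAL4); treat 24 h; extract RNA, reverse-transcribe, PCR-amplify, FAM-label, HpaI-digest; resolve fragments by capillary electrophoresis. Upward response vs DMSO.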
Sequence of Oxysterols receptor LXR-alpha (Homo sapiens) (Q13133 whole entry, looked up, the tested form may be a part): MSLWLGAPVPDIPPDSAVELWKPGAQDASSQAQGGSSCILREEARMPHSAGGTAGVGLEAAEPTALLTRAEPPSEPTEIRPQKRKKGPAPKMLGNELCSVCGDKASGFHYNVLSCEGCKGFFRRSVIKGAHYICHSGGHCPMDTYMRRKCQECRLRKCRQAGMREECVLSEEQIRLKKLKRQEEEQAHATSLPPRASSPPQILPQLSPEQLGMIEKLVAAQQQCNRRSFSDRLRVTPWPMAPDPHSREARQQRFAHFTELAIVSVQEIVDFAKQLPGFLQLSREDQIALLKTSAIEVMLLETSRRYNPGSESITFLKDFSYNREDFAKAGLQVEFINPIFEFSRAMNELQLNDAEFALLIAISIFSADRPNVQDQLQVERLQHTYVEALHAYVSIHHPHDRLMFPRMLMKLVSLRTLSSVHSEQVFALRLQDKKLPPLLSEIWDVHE

The target of assay [7] is Hepatocyte nuclear factor 4-alpha (Homo sapiens) (UniProt P41235). Nature of the assay: ATG_HNF4a_TRANS: Attagene TRANS-FACTORIAL HepG2 Assay for human Hepatocyte Nuclear Factor 4 alpha (HNF4a) (AID 2282982; active means hit-call score of the fitted dose curve at least 0.9, where 1 is the maximum). To be noted: HepG2 HNF4a transactivation reporter, mRNA readout. In outline: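 Gain-of-signal mRNA induction, relative to DMSO vehicle, was read after 24 h compound treatment of HepG2 cells bearing transfected GAL4-UAS reporters. Detection used RT-PCR, 6-FAM primer extension and capillary electrophoresis.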
Sequence of Hepatocyte nuclear factor 4-alpha (Homo sapiens) (P41235 whole entry, looked up, the tested form may be a part): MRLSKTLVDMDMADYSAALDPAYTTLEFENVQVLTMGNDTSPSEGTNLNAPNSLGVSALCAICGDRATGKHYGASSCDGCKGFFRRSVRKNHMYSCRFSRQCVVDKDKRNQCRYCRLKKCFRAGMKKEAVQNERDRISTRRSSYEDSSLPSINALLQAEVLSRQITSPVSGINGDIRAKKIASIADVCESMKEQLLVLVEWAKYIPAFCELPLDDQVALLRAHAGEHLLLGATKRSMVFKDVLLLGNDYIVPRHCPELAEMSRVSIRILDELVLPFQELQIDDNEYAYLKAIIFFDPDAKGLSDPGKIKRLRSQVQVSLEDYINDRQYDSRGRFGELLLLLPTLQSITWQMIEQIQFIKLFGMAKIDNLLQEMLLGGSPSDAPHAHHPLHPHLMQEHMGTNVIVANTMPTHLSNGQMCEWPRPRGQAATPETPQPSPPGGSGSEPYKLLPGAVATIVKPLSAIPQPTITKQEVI

Assay [8] is described as follows: ATG_M_06_TRANS: Attagene TRANS-FACTORIAL HepG2 Assay for M06 Transcription Factor (Internal Marker) (AID 2282983; active means hit-call score of the fitted dose curve at least 0.9, where 1 is the maximum). To be noted: HepG2 Attagene TRANS M06 internal marker reporter. In outline: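 Transfect HepG2 with MRTUs → dose compounds 24 h → isolate RNA, oligo(dT) RT → PCR with reporter primers → 6-FAM primer extension → HpaI digest → CE fragment analysis. Positive direction vs DMSO.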

Assay [9] is described as follows: ATG_M_32_TRANS: Attagene TRANS-FACTORIAL HepG2 Assay for M32 Transcription Factor (Internal Marker) (AID 2282984; active means hit-call score of the fitted dose curve at least 0.9, where 1 is the maximum). The settings on record: HepG2 Attagene TRANS M32 internal marker reporter. In outline: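 Capillary electrophoresis of 6-FAM-labelled reporter fragments gives the signal; data fitted for gain over DMSO negative control. Source: HepG2 cells bearing transient multiple reporter transcription units, 24 h exposure.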

Assay [10] concerns the target Nuclear receptor subfamily 4 group A member 2 (Homo sapiens) (UniProt P43354). Nature of the assay: ATG_NURR1_TRANS: Attagene TRANS-FACTORIAL HepG2 Assay for human Nuclear Receptor Related Protein 1 (NURR1) (AID 2282985; active means hit-call score of the fitted dose curve at least 0.9, where 1 is the maximum). The settings on record: HepG2 Attagene TRANS reporter, mRNA readout. In outline: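 HepG2 / transient MRTU transfection / 24 h compound exposure / RT-PCR + CE fluorescence of reporter mRNA / gain-of-signal vs DMSO.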

Assay [11] addresses Transcriptional activator Myb (Homo sapiens) (UniProt P10242). Briefly: ATG_Myb_CIS: Attagene CIS-FACTORIAL HepG2 Assay for human Myeloblastosis (Myb) Proto-Oncogene Transcription Factor (AID 2282986). To be noted: HepG2 Attagene CIS-FACTORIAL Myb reporter transcription; actives raise or lower the signal. In outline:
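Reporter transcript levels, quantified by fluorescent RT-PCR and capillary electrophoresis, serve as the read-out. Transfected HepG2 cells carrying cis-promoter reporter units are dosed for 24 hours, and curves are fitted bidirectionally against DMSO controls.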

The target in assay [12] is Nuclear respiratory factor 1 (Homo sapiens) (UniProt Q16656). Briefly: ATG_NRF1_CIS: Attagene CIS-FACTORIAL HepG2 Assay for human Nuclear Respiratory Factor 1 (NRF1) Orphan Gene (AID 2282987). To be noted: HepG2 NRF1 cis-element reporter, Attagene multiplex; actives raise or lower the signal. In outline: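 Multiplexed cis-reporter assay, HepG2 cells, 24 h treatment. Total RNA → oligo(dT) RT → PCR with reporter-specific primers → 6-FAM primer extension → HpaI cut → CE. Bidirectional fit vs DMSO.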
Sequence of Nuclear respiratory factor 1 (Homo sapiens) (Q16656 whole entry, looked up): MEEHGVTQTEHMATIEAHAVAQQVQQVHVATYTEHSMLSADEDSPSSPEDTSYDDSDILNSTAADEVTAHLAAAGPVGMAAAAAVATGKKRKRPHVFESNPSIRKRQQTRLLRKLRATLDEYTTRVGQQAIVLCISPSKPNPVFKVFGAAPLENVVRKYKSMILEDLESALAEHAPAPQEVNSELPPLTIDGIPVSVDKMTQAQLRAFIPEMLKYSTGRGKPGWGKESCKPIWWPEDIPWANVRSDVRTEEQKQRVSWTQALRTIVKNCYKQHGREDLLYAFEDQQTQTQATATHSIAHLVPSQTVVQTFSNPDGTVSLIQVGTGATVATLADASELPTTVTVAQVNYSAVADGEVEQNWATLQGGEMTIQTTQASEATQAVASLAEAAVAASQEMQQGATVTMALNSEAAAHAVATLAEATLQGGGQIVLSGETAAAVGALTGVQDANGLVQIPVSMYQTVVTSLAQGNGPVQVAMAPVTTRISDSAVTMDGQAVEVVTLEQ

The target in assay [13] is Steroid hormone receptor ERR1 (Homo sapiens) (UniProt P11474). Briefly: ATG_ERRa_TRANS: Attagene TRANS-FACTORIAL HepG2 Assay for human Estrogen-Related Receptor alpha (ERRa) (AID 2282971; active means hit-call score of the fitted dose curve at least 0.9, where 1 is the maximum). To be noted: HepG2 Attagene TRANS reporter, ERRa transactivation. In outline:
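Reporter transcript induction was quantified by RT-PCR and capillary electrophoresis of FAM-labelled, HpaI-cut products after 24 h treatment of HepG2 cells carrying transiently transfected GAL4-UAS reporter units and an exogenous ERRa-Gal4 fusion; activity scored as increase over DMSO.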

Assay [14] in a line: ATG_M_19_TRANS: Attagene TRANS-FACTORIAL HepG2 Assay for M19 Transcription Factor (Internal Marker) (AID 2282974; active means hit-call score of the fitted dose curve at least 0.9, where 1 is the maximum). The settings on record: HepG2 Attagene TRANS-FACTORIAL M19 internal marker reporter. In short, it runs like this:
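Fluorescence of 6-FAM-labelled reporter cDNA fragments, separated by capillary electrophoresis, served as the readout. These derived from HepG2 cells carrying transfected GAL4-UAS reporter units after 24 h dosing, with DMSO as negative control.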

The nature of assay [15]: ATG_GAL4_TRANS: Attagene TRANS-FACTORIAL HepG2 Assay for GAL4 (Internal Marker) (AID 2282976; active means hit-call score of the fitted dose curve at least 0.9, where 1 is the maximum). The settings on record: HepG2 Attagene TRANS GAL4 internal marker reporter. In outline:
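First, HepG2 cells were transfected with reporter units under GAL4-UAS control. Next, they were treated with chemical for 24 h. Finally, RNA was reverse-transcribed, PCR-amplified, FAM-labelled and resolved by capillary electrophoresis, with induction scored against DMSO.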

Assay [16] deals with Glucocorticoid receptor (Homo sapiens) (UniProt P04150). Briefly: ATG_GR_TRANS: Attagene TRANS-FACTORIAL HepG2 Assay for human Glucocorticoid Receptor (GR) (AID 2282978; active means hit-call score of the fitted dose curve at least 0.9, where 1 is the maximum;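 further: activators score as hits since higher reporter transcript over DMSO is fitted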). To be noted: HepG2 Attagene TRANS GR reporter, mRNA transcription. In short, it runs like this:
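Fluorescent capillary-electrophoresis quantitation of reporter mRNA is the readout, taken 24 h after dosing human HepG2 cells carrying transiently transfected GAL4-UAS reporter units activated by chimeric NR-GAL4 fusions; activity scored as induction over DMSO.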

The target in assay [17] is Bile acid receptor (Homo sapiens) (UniProt Q96RI1). Nature of the assay: ATG_FXR_TRANS: Attagene TRANS-FACTORIAL HepG2 Assay for Farnesoid X Receptor (FXR) (AID 2282979; active means hit-call score of the fitted dose curve at least 0.9, where 1 is the maximum;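 further: hits raise reporter mRNA above DMSO so AC50 marks FXR activation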). To be noted: HepG2 Attagene TRANS FXR-GAL4 reporter transcription. In outline:
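Transient transfection of HepG2 with multiplexed GAL4-UAS reporter units; exogenous FXR-GAL4 chimera. Dose 24 h → TriZol RNA → oligo(dT) RT → PCR, 6-FAM primer extension, HpaI cut → CE. Gain vs DMSO.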

Records with an inconclusive call do not appear. Calls of active or inactive are those of the source. How the source made its calls, unless noted: active means hit-call score of the fitted dose curve at least 0.9, where 1 is the maximum; inactive means score below 0.9.

Sequence of Nuclear receptor subfamily 4 group A member 2 (Homo sapiens) (P43354 whole entry, looked up): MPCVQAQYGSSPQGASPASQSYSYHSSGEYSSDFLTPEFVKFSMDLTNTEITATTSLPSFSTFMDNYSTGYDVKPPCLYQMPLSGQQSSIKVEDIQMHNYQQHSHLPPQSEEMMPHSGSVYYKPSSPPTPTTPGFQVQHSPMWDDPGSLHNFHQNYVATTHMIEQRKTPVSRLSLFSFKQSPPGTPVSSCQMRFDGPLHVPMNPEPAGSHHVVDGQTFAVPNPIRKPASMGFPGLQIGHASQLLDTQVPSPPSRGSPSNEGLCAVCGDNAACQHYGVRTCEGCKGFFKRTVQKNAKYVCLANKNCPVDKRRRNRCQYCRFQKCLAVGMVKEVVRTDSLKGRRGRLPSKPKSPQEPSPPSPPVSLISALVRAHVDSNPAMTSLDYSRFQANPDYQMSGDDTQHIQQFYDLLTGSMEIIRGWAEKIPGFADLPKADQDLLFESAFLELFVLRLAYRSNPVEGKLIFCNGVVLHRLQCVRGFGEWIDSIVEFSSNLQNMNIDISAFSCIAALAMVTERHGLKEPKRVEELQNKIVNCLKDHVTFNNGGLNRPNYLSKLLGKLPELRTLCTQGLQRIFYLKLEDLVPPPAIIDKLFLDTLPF
Sequence of Transcriptional activator Myb (Homo sapiens) (P10242 whole entry, looked up): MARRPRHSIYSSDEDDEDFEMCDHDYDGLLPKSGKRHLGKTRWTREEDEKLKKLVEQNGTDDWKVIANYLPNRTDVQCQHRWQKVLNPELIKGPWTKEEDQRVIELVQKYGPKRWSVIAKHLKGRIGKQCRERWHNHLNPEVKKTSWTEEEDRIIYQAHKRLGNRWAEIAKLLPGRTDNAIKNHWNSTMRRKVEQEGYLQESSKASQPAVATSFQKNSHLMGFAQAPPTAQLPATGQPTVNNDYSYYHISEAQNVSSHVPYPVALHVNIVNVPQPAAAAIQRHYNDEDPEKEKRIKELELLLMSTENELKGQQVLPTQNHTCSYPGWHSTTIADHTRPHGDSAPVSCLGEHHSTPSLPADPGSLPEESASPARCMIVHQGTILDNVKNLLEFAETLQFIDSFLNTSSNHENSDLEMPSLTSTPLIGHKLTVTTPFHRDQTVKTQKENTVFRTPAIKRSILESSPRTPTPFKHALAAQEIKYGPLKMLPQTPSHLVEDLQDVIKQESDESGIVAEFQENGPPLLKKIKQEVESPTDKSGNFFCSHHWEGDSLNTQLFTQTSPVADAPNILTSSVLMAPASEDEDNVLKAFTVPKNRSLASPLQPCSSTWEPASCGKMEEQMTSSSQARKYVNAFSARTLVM
Sequence of Glucocorticoid receptor (Homo sapiens) (P04150 whole entry, looked up, the tested form may be a part): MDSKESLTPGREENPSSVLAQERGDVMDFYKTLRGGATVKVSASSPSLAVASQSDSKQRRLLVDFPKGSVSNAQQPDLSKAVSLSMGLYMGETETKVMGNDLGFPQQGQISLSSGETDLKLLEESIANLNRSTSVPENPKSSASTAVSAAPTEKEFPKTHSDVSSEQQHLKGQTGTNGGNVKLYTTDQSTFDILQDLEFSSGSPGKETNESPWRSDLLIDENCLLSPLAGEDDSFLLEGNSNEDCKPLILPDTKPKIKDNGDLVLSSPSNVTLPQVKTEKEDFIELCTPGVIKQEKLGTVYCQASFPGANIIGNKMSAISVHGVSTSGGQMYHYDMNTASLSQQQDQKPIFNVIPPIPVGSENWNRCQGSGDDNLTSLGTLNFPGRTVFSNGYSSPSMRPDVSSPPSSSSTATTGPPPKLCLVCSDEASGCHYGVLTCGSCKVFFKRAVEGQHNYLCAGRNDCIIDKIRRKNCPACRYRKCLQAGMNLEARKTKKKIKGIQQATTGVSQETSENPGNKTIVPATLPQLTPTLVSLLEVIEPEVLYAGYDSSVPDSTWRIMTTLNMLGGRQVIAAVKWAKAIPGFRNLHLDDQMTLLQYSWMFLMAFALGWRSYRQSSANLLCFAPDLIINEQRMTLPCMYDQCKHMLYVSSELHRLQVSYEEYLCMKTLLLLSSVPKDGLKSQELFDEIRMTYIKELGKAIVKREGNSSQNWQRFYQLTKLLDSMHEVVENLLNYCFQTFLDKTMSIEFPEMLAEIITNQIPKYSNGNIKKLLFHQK
Sequence of Bile acid receptor (Homo sapiens) (Q96RI1 whole entry, looked up, the tested form may be a part): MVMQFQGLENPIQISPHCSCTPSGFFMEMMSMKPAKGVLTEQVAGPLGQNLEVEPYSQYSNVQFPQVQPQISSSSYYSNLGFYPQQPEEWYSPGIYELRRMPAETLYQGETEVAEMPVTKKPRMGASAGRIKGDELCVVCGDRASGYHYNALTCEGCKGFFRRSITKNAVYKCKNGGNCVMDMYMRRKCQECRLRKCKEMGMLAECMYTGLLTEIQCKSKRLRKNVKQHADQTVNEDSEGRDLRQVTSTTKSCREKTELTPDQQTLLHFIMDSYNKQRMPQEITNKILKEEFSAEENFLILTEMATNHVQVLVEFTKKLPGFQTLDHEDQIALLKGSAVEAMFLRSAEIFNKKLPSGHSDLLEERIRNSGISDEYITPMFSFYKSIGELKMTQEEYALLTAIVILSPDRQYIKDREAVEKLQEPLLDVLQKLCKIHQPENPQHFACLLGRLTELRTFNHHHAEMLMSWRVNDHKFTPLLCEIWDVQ

As for `NCc1cccc(C2CCN(C(=O)c3ccc(C#Cc4ccccc4F)o3)CC2)c1`, the outcome in assay [1], in assay [2], in [7], in assay [8], in assay [9] and in [10] was inactive. Also, the call in assay [11] and in assay [12] was inactive. Further, the AC50 in assay [3] is 14.3 µM (active); in assay [4], 9.53 µM (active); in assay [5], 14 µM (active); in assay [6] it was 8.2 µM (active).
Take `CN1C(=O)N(c2ccccc2Br)Cc2cnc(Nc3ccc4c(c3)OCC(CO)O4)nc21` (configuration not stated): the results for the AC50 in [1], in assay [3] and in assay [5] were 12.4 µM (active), 4.14 µM (active) and 9.79 µM (active), respectively. Moreover, the compound was classed as inactive in assay [2], in assay [13], in [14], in assay [15], in assay [16] and in [17]. Further, the result in assay [9], in assay [10], in [11] and in assay [12] was inactive.
In the case of `Cc1ccc(C(C)C)cc1`, the call in assay [1], in [2], in assay [3], in [5], in [6] and in assay [8] was inactive. Also, the call in assay [10], in assay [11] and in assay [12] was inactive.
On to `CCCC(=O)OCCC(C)C`, for which the call in assay [1], in [2], in assay [3], in assay [4], in assay [5] and in assay [17] was inactive. The call in assay [6], in assay [8] and in [12] was inactive. In addition, in assay [11], the AC50 is 1.84 µM (active).
Turning to `O=C(Nc1ccc(Cl)cc1)Nc1ccc(Cl)c(Cl)c1`, the outcome in [1], in [2], in assay [14], in [16], in [17] and in assay [6] was inactive. For the same compound, the compound was classed as inactive in assay [7], in assay [8], in assay [9], in assay [10], in assay [11] and in assay [12]. Also, the AC50 in [5] is 5.26 µM (active).
In the case of `O=C1c2ccccc2C(=O)N1CCc1noc(-c2ccc(CN3CCCCCC3)s2)n1`, the compound was classed as inactive in assay [1], in [2], in assay [5], in assay [17], in [7] and in [8]. Besides, the result in [9], in [10], in assay [11] and in assay [12] was inactive.
For the compound `CN1C(=O)CC[C@H]1c1cccnc1`, the compound was called inactive in [1], in assay [2], in assay [5], in [15], in [6] and in [7]. Moreover, the outcome in [8], in assay [9], in assay [10], in assay [11] and in [12] was inactive.
In the case of `Cc1ccc2oc(CN(Cc3ccccc3)C(=O)Nc3c(F)cc(F)cc3F)c(-c3ccc(Cl)cc3)c2c1`, the call in assay [1], in assay [2], in assay [3], in assay [13], in assay [5] and in assay [14] was inactive. In addition, the compound was classed as inactive in assay [16], in [6], in assay [7], in assay [8], in assay [9] and in [10]. Besides, the result in [11] and in assay [12] was inactive.
